Compound activity: PubChem BioAssay, National Center for Advancing Translational Sciences (NCATS)
TCR act – Activators of T cell receptors: qHTS campaign. primary human leukocytes, anti-CD3, IL-2 HTRF, 48 h. Potency, µM (top dose mostly 9.22 µM), inactives show top-dose activation of IL-2 secretion, usual class: activators. 330,000 tested, under 10 active; further: % of control where 0% means no effect
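Readout: HTRF IL-2, Eu-cryptate/d2 antibody pair, 320nm excitation, 665nm emission. Stimulus: a-CD3 beads, no co-stimulation. Cells: primary human leukocytes. Exposure: 48 hr with compound.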
PTHR1 ag – qHTS for PTHR1 Agonists: Primary Screen; 410,000 tested, 0.075% active; HEK293 GP2 PTHR1 cells, GloSensor cAMP luminescence, 1 h; Potency, µM (titrated, usually from 115 µM), inactives show at the highest dose activation, actives largely listed as activators; AID 743266, 2014; further: potency means the concentration at half of the fitted maximal effect; nearly all actives have a fitted effect of over 55% in size
Target sequence (Q03431 whole entry, looked up): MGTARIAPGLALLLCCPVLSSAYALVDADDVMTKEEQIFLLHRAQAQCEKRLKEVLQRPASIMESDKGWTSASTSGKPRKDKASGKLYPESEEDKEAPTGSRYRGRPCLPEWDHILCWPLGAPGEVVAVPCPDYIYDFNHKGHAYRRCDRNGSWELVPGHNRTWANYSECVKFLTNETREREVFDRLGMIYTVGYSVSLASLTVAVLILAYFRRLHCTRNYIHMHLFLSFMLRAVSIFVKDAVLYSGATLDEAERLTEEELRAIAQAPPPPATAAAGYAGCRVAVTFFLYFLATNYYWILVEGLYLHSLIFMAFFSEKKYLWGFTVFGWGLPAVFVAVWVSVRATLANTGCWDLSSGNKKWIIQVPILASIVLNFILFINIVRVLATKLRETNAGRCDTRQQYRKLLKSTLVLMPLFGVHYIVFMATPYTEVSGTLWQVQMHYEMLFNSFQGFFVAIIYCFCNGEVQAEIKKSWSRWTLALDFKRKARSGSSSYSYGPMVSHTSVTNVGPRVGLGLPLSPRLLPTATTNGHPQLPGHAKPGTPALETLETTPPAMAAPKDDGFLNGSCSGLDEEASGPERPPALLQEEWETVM
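HEK-293-derived GP2 cells expressing PTHR1 and a GloSensor cAMP reporter, 3,000/well, plated overnight, given luciferin plus IBMX (each 0.5 mM as added) for 1 h at 37 °C, then compound for 1 h at 37 °C. Luminescence was read after 15 min at room temperature.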
TSHR antag – Antagonists of the Thyroid Stimulating Hormone Receptor: HTS campaign. TSHR-expressing cells, TSH-stimulated cAMP HTRF, 2 h; hits give low values. activity change, negative = inhibition, % at 11.5 µM. 330,000 tested, 0.2% active. AID 504810, 2011;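 active means activity change below a set negative limit, meaning inhibition stronger than a set level, cut at about -70% in these data; inconclusive means activity change between two set negative limits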; further: on the % scale 0 is the no-effect control and ±100 the full control effect
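Cell-based HTRF cAMP assay; TSHR cells + compound, TSH EC80 (4nM final), 2 h, 37 deg C. Lysis with anti-cAMP cryptate and cAMP-d2, 30 min RT, read 665/620 nm.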
RXFP1 antagonist – qHTS Assay for Antagonists of the Relaxin Receptor RXFP1; 350,000 tested, 0.59% active; Relaxin receptor 1 (Homo sapiens), Q9HBX9; HEK293-RXFP1, relaxin-stimulated cAMP HTRF, 30 min; hits give low values; activity change, negative = inhibition, % at 57.5 µM; AID 1259400, 2018;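 active means activity change of -60% or lower, but not beyond a set lower limit; inconclusive means change between -60% and -40%, or beyond the set limit; inactive means change above -40%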; further: on the % scale 0 is the no-effect control and ±100 the full control effect
RXFP1 agonist – qHTS Assay for Agonists of the Relaxin Receptor RXFP1; Relaxin receptor 1 (Homo sapiens), Q9HBX9; HEK293T-RXFP1 cAMP TR-FRET, 30 min; response scale: percent of porcine relaxin response, buffer zero; Potency, µM (top dose mostly 57.5 µM), without a hit: top-dose activation, most hits filed as activators; 370,000 tested, 0.3% active; further: potency means the concentration at half of the fitted maximal effect; on the % scale 0 is the no-effect control and ±100 the full control effect; nearly all actives have a fitted effect of over 60% in size
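HEK293T cells stably expressing RXFP1 were pretreated with the PDE4 inhibitor Ro 20174, exposed to compounds for 30 min at 37C, lysed, and cAMP was read by TR-FRET. Data normalized to buffer (basal) and 29 nM porcine relaxin (100%).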
NPSR antagonist – qHTS Assay for Antagonists of the Neuropeptide S Receptor: cAMP Signal Transduction; Q6W5P4; CHO-NPSR cells, cAMP TR-FRET, antagonist mode; Potency, µM (titrated, usually from 38.3 µM), for inactives: at the highest dose activity change, negative = inhibition, actives largely listed as inhibitors; 220,000 tested, 1% active; AID 1461, 2008; further: potency means the concentration at half of the fitted maximal effect; on the % scale 0 is the no-effect control and ±100 the full control effect; nearly all actives have a fitted effect of over 50% in size
* = called active by the depositor; i = inactive; ? = inconclusive; · = no result shown; [ ] = another dose, or the depositor's remark. This is one part of a sample in which hits are shown more often than they occur. Unless noted, the call rests on the fitted dose curve; in most records, active means well fitted curve in the direction sought with a large enough effect; inconclusive means small, poorly fitted or top-dose-only effect, or another doubt; inactive means no such curve, though single readings can be large; an effect the other way counts as inactive or inconclusive.

SMILES | TCR act | PTHR1 ag | TSHR antag | RXFP1 antagonist | RXFP1 agonist | NPSR antagonist
CC[N+]1(CC)CCC(=C(c2ccccc2)c2ccccc2)C1C (centres undefined) | · | · | · | -6 | · | ·
Cc1cccc(N(C)C(=S)Oc2ccc3c(c2)CCC3)c1 | · | · | · | -63* | · | ·
Cc1[nH]c(=S)c(C#N)c(C)c1Cc1ccccc1 | -4% | -8% | -3 | -20 | 11% | 1%
O=C(NCC(c1cccs1)N1CCOCC1)c1cc(=O)[nH]c2ccccc12 (centres undefined) | -2% | i | -1 | -77* | 1% | ·
O=C(Cc1ccc(F)cc1)Nc1nc(-c2ccc(F)c(F)c2)cs1 | 1% | -93% | -47 | -88* | 0% | ·
Cn1c2ccccc2c2cc(/C=N/NC(=O)c3cc(O)cc(O)c3)ccc21 | -8% | i | -9 | -25 | 4% | ·
Cc1cc(=O)nc2c3ccccc3n(C(C)C(=O)NCCN3CCOCC3)n12 (centres undefined) | -1% | i | -1 | -1 | 8% | ·
COc1ccc(-n2cc(-c3ccccc3)c3c(=O)[nH]cnc32)cc1 | 5%[46.1 µM] | i | 0 | -15 | 1% | -18%
COc1ccc(-c2csc(NC(=O)CSc3nc(C)cs3)n2)cc1 | 1% | -34% | · | -9 | · | ·
CCOC(=O)C1=C(C)N=c2s/c(=C\c3ccc(O)c([N+](=O)[O-])c3)c(=O)n2C1c1ccccc1OC (centres undefined) | -5% | -95% | -27 | -1 | -1% | ·
COc1cc(C(CCN2CCN(c3ccccc3)CC2)c2c(OC)cc(OC)c3c(C)cc(=O)oc23)cc(OC)c1OC (centres undefined) | -5% | i | 3 | · | 1% | 6.3µM*
COc1ccc(N2CCN(C(=O)C(C)n3c(=O)cc(C(F)(F)F)c4c(C)nn(C)c43)CC2)cc1 (centres undefined) | · | -10% | · | · | 20% | ·
CC1CCCCN1C(=O)COC(=O)C1CCN(S(=O)(=O)c2ccc(Cl)c(C(F)(F)F)c2)CC1 (centres undefined) | 3% | -33% | -2 | -65* | 1% | ·
COc1ccc(C(=O)Nc2nc3c(s2)CCCC3)cc1Cl | · | -13% | · | -71* | 1% | ·
COc1ccc(-c2nnc(SCC(=O)Nc3ccc(C(C)=O)cc3)nc2-c2ccc(OC)cc2)cc1 | · | i | · | -2 | 1% | ·
CCc1nnc(NC(=O)CSc2nc(-c3ccccc3)cc(-c3ccc(F)cc3)c2C#N)s1 | -6% | 19%[57.5 µM] | 18 | 24 | 11% | 10µM*
COc1ccccc1-[n+]1c(C)cc(/C=C2\Sc3ccccc3N2C)cc1C | -2% | -50% | -33 | -12 | -3% | 6.3µM*
COc1ccc(NC(=O)C2CCN(C(=O)C3CC(=O)N(c4ccc(C)cc4)C3)CC2)cc1 (centres undefined) | 6% | i | 5 | -9 | 3% | ·
N#CC(C#N)=C1C=CC=CN1/C(=C\c1ccco1)C(=O)c1ccccc1 | 2%[46.1 µM] | -31% | ? | -104* | -2% | ?
Cc1c(Nc2cc(N3CCOCC3)c3nonc3c2[N+](=O)[O-])c(=O)n(-c2ccccc2)n1C | · | · | 2 | · | 3% | 3%
CN(CC(=O)Nc1ccccc1Cl)C(=O)COC(=O)c1nc(Cl)c(Cl)c(Cl)c1Cl | 7% | -8% | -89* | -1 | 5% | ·
Cc1cccc(C(=O)Nc2ccc(N3CC=C(c4ccccc4C)CC3)c(C(=O)O)c2)c1 | · | i | · | 4 | 7% | ·
CC(Oc1ccccc1)C(=O)Nc1nnc2n1CCS2 (centres undefined) | · | 32µM* | · | 8 | 1% | ·
Cc1ccc(C(=O)Nc2ccc(SC(F)F)cc2)s1 | 7% | -47% | -37 | -73* | 0% | 2%
Cc1ccc2ccc(Cl)cc2n1 | · | · | · | 10 | · | ·
SMILES | TCR act | PTHR1 ag | TSHR antag | RXFP1 antagonist | RXFP1 agonist | NPSR antagonist
Cc1ccc(S(=O)(=O)c2nc(-c3ccco3)oc2N2CCC(C)CC2)cc1 | -2% | -47% | 15 | -63* | -4% | ·
CCc1ccc(S(=O)(=O)Nc2cccc(-c3ccc(N4CCC(C)CC4)nn3)c2)s1 | · | -24% | · | -12 | 3% | ·
Cc1ccc(CN(Cc2ccco2)C(=O)COc2cc(C)c(Cl)c(C)c2)cc1 | · | i | · | · | 0% | ·
N#Cc1c([N+](=O)[O-])cc([N+](=O)[O-])cc1S(=O)(=O)Cc1ccccc1 | 0% | -29% | -81* | ? | -3% | ·
CCOC(=O)c1c(C)oc2nc(C)nc(NCCc3ccc(SC)cc3)c12 | · | -22% | · | -14 | -1% | ·
CC1CN(c2ccc([N+](=O)[O-])c(NCCOc3ccc(Cl)cc3)c2)CC(C)N1 (centres undefined) | · | i | -20 | -97* | 2% | ·
O=C(NC(Nc1nc2ccc([N+](=O)[O-])cc2s1)(C(F)(F)F)C(F)(F)F)c1cccnc1 | -5%[46.1 µM] | -92% | ? | -19 | 3% | -32%
COc1ccccc1CNS(=O)(=O)c1ccc2c(c1)CC(C)N2C(C)=O (centres undefined) | · | -39% | · | -4 | -3% | ·
Cc1cccnc1Nc1nc(-c2ccccn2)cs1 | 3% | -10%[57.5 µM] | -5 | 13 | -1% | 0.79µM*
CCCCn1c(=O)[nH]c(=O)c2c1nc(Cn1ncc(Cl)c(Cl)c1=O)n2CCC | -5% | -27% | -4 | 10 | 25µM* | ·
COc1cccc(Cl)c1NC(=O)N1CCc2c([nH]c3ccccc23)C1C(F)(F)F (centres undefined) | 5% | -3% | -8 | -75* | -2% | ?
O=S(=O)(Nc1ccc(F)c(C(F)(F)F)c1)c1ccc(N2CCCCS2(=O)=O)cc1 | · | -39% | · | -9 | -1% | ·
CC1CCCCN1CCCOC(=O)c1ccc(OC2CCCCC2)cc1 (centres undefined) | · | · | · | -17 | · | ·
COc1ccc(S(=O)(=O)N2CCN(c3ccc(Cl)c(Cl)c3)CC2)c2ccccc12 | · | i | · | · | 3% | ·
O=C(c1cccc(F)c1)N1CCN(Cc2ccc3c(c2)OCO3)CC1 | · | i | -42 | 7 | 0% | ·
COC(=O)c1ccc(Cl)cc1NC(=O)N(Cc1ccc(OC)cc1)C1CCN(C(C)=O)CC1 | · | -8% | · | -17 | 4% | ·
Cc1ccc2onc(CNC(=O)Nc3cc(F)ccc3F)c2c1 | · | -42% | · | -12 | 4% | ·
